PubChem BioAssay AID1159580 (chemical genetic matrix, 2015)
Among all 5,500 compounds or so, about 2,000 (36%) were called active. Roughly 18% stayed inconclusive and do not appear here. Rule as the data show it: active = normalized growth mostly below about 0.91 (no sharp cut-off); inconclusive = no clear call, values can overlap the other calls; inactive = mostly above about 0.92. The list shows a part of the results.

Test: chemical genetic growth profiling, strain panel (AID 1159580);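 also: tested at 20 µM; growth read once vehicle control cultures reached saturation at 30 °C; 1 = growth at the plate median or of vehicle wells; lower values mean less growth of the strain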
Settings: S. cerevisiae deletion strains, growth OD

Measured: normalized growth

CC(=O)C1COc2ccc(C)cc2C1=O (configuration not stated)
inactive: locus YAL013W, strain DEP1, hits give low values 0.972 | locus YCL061C, strain MRC1, hits give low values 0.916 | locus YDR150W, strain NUM1, hits give low values 0.984 | locus YEL061C, strain CIN8, hits give low values 0.924 | locus YGR078C, strain PAC10, hits give low values 0.952 | locus YHR087W, strain rtc3, hits give low values 0.916 | locus YJR043C, strain POL32, hits give low values 0.931 | locus YJR075W, strain HOC1, hits give low values 0.903 | locus YMR263W, strain SAP30, hits give low values 0.96 | locus YNL153C, strain GIM3, hits give low values 0.954 | locus YNL298W, strain CLA4 (second series), hits give low values 0.855 | locus YNL322C, strain KRE1, hits give low values 0.979 | locus YNR030W, strain Alg12, hits give low values 0.901 | locus YPL055C, strain LGE1, hits give low values 0.93 | locus YPL241C, strain CIN2, hits give low values 0.914
active: locus YBR229C, strain ROT2, hits give low values 0.898 | locus YDL101C, strain DUN1, hits give low values 0.838 | locus YHR030C, strain SLT2, hits give low values 0.291 | locus YJL187C, strain SWE1, hits give low values 0.888 | locus YKL190W, strain CNB1, hits give low values 0.832 | locus YLR039C, strain RIC1, hits give low values 0.173 | locus YLR058C, strain SHM2 (second series), hits give low values 0.923 | locus YLR085C, strain ARP6, hits give low values 0.44 | locus YLR262C, strain YPT6, hits give low values 0.176 | locus YML094W, strain GIM5, hits give low values 0.848 | locus YMR219W, strain ESC1, hits give low values 0.928 | locus YPR135W, strain CTF4, hits give low values 0.58
